# Test results taken from PubChem BioAssay AID686979 (National Center for Advancing Translational Sciences (NCATS), 2013).
# About 50,000 (12%) of roughly 420,000 compounds were called active. Not shown: some 26% with an inconclusive outcome. For the sample, actives were picked, then their nearest neighbours and some compounds at random. Values without a mark were called inactive. The call rests on the fitted dose curve; in most records, active means well fitted inhibition curve with a large enough effect; inconclusive means small, poorly fitted or top-dose-only effect; inactive means flat fitted curve, though single readings scatter.
# Assay: qHTS for Inhibitors of human tyrosyl-DNA phosphodiesterase 1 (TDP1): qHTS in cells in presence of CPT; further: nearly all actives have a fitted effect of over 55% in size
# Conditions: chicken DT40 Tdp1-/-;hTDP1 cells + 20 nM CPT, ATP luminescence, 48 h; series mostly up to 46.2 µM; activity change, negative = growth inhibition: at the top concentration
# How it was run: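 Chicken DT40 Tdp1-/- cells complemented with human TDP1, 400 cells/well, exposed to compounds plus 20 nM camptothecin for at least 48 h at 37 C; viability read as ATP content by CellTiter-Glo luminescence.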
# On the % scale 0 is the no-effect control and ±100 the full control effect; potency means the concentration at half of the fitted maximal effect.
SMILES,"activity change, negative = growth inhibition",Potency
COCCCNC(=O)C1CC(=O)N(CCc2ccc(F)cc2)C1 (stereo not given),-12.4%,
COC(=O)[C@]1(C)CCC[C@@]2(C)C3CC[C@]4(OC(C)=O)C[C@@]3(CCC21)CC4=NO (stereo not given in full),,16.4 µM (active)
O=C(Cc1ccc(S(=O)(=O)N2CCOCC2)s1)N1CCN(c2ccc(C(F)(F)F)cc2[N+](=O)[O-])CC1,,14.6 µM (active)
Cc1ccc(NC(=S)NC(=O)c2ccc(-c3ccccc3)cc2)cc1,,6.51 µM (active)
Cn1cc(CCC(=O)N2CCCC(C(=O)c3ccc(C(C)(C)C)cc3)C2)cn1 (stereo not given),,25.9 µM (active)
CN(C(=O)COc1nnc(-c2cccs2)c(-c2cccs2)n1)c1ccccc1,,23.1 µM (active)
S=C(Nc1cccc(Br)c1)N1CCn2cccc2C1c1cccnc1 (stereo not given),-26.3%,
O=C(NCCCN1CCCCC1)c1ccc2c(c1)NC(=O)C(N1CCOCC1)S2 (stereo not given),-21.2%,
Cn1cnc(S(=O)(=O)N2C[C@@H](O)COC[C@@H]3O[C@H](CC(=O)NC4CCC4)CC[C@H]32)c1,1.21%,
CCOC(=O)C(Cc1ccccc1)NC(=O)CCc1c(C)nc2c(c(C)nn2-c2ccc(C)c(C)c2)c1C (stereo not given),-29.9%,
O=C(CSc1nc2ccccc2[nH]1)Nc1nc(-c2ccccc2)c(-c2ccccc2)o1,12.2%,
O=C(Cc1c(O)c2ccccc2[nH]c1=O)NCc1ccccc1,1.16%,
CC(Oc1ccc(Br)cc1)C(=O)NC1CCCCCC1 (stereo not given),-21.9%,
N[C@@H](Cc1ccccc1)C(=O)N1CCOCC1,4.38%,
COc1ccc(C)cc1-n1c(-c2ccc(C)cc2)cc2c1CC(C)(C)CC2=O,,8.2 µM (active)
COc1ccc(N2CCN(CCNC(=O)Nc3cc(Cl)ccc3Cl)CC2)cc1,-7.44%,
COc1ccc(C(=O)Nc2cccc(/C=C(/CCC(=O)O)c3nc4ccccc4s3)c2)cc1,-26.9%,
N=C(N)SCc1cccc2ccccc12,,18.4 µM (active)
Nc1nc(NC(=O)/C=C/c2ccc(F)cc2)nn1-c1ccccc1,-18.1%,
CCOC(=O)C[C@H]1c2ccc(C(F)(F)F)cc2S(=O)(=O)N1c1ccccc1,-27.7%,
Cc1ccc(Cl)cc1N1CCN(S(=O)(=O)c2cc3[nH]c(=O)c(=O)[nH]c3cc2C)CC1,3.27%,
Oc1ccc(CNc2ccccc2O)cc1,,25.9 µM (active)
CC(=O)Nc1ccc(S(=O)(=O)N(C)CC(=O)NCCC2=CCCCC2)cc1,-21.1%,
CC(C)(Oc1ccc(Cl)cc1)C(=O)OCC(=O)NCCc1ccc(S(N)(=O)=O)cc1,-16.8%,
Cc1ccc(CNC(=O)Cn2cnc(S(=O)(=O)N3CCCCC3)c2)o1,-4.28%,
Cc1cc(C)c(S(=O)(=O)N2C=CC(C(F)(F)F)=NCC2)c(C)c1,2.91%,
O=C(NCCS(=O)(=O)c1ccc(Br)cc1)c1ccccc1Cl,1.81%,

SMILES,"activity change, negative = growth inhibition",Potency
COc1ccc(C(=O)CSc2nccc(=O)[nH]2)cc1,-10.5%,
CC1=CC2=NC(=O)/C(=C/c3coc4ccccc4c3=O)C(=N)N2O1,7.64%,
O=S(=O)(c1ccc(Br)c2ccccc12)N1CCOCC1,5.94%,
Cc1ccc(C2=NN(C)c3nc4ccccc4n3C2)cc1,,18.4 µM (active)
Cc1ccc(-c2nn(-c3ccccc3)cc2C(=O)NC2CCC(O)CC2)cc1 (stereo not given),-21.6%,
Cc1ccc(C2(C)NC(=O)N(CC(=O)N3CC(=O)Nc4ccccc43)C2=O)cc1 (stereo not given),-18.6%,
COC(=O)c1ccc(C(=O)OC)c(NC(=S)N2CCN(c3ccc(F)cc3)CC2)c1,-26.1%,
COc1ccc(C(CNC(=O)c2cc3c(s2)CCCC3)N2CCOCC2)cc1 (stereo not given),-14.5%,
COc1ccc2ccn(C)c2c1,2.6%,
COc1ccc(OC)c(NC(=O)c2cc(-c3cc(F)ccc3OCC3CCCO3)n[nH]2)c1 (stereo not given),,8.2 µM (active)
O=C1Nc2ccc(Br)cc2/C1=N/N=C/C1=C(N2CCOCC2)C(=C\c2ccccc2)/CC1,,16.4 µM (active)
COc1cccc(-n2cc(C(=O)O)c3ccccc3c2=O)c1,-10.9%,
Brc1ccc(/C=N/N2CCN(C3c4ccccc4-c4ccccc43)CC2)s1,-7.72%,
COc1cc(Cl)c(NC(=O)C(NS(=O)(=O)c2cccs2)C(C)C)c(OC)c1 (stereo not given),-25.9%,
Cc1ccc(-c2nc3ccccc3[nH]c2=O)cc1,1.57%,
COc1cc2[nH]c(O)c(C=O)c2cc1OC,-10.3%,
Cc1occc1-c1nnc(SCC(=O)NC2CCCCC2)o1,-8.72%,
COc1cc(OC)c(N2CC(C(=O)Nc3cc(Cl)ccc3N3CCOCC3)CC2=O)cc1Cl (stereo not given),,3.66 µM (active)
O=C(Nc1cc(Cl)ccc1N1CCOCC1)c1ccc(N2CCCC2=O)cc1,-12.9%,
CCCCC(=O)OC1=CN(Cc2ccccc2)S(=O)(=O)c2ccccc21,12.4%,
CCCCNC(=O)C(C)N(CCN(C)C)C(=O)CCCCCN1C(=O)NC(c2ccc(Cl)cc2)C(C(=O)OCc2ccccc2)=C1C (stereo not given),,7.31 µM (active)
COC(=O)c1cc(OCC(=O)NC2CCCc3ccccc32)cc(C(=O)OC)c1 (stereo not given),2.26%,
COc1cc(NS(=O)(=O)c2ccc(N/C=C(\C=O)c3nc4cc(Cl)ccc4o3)cc2)nc(OC)n1,-24.7%,
Cc1ccc2c(c1)C1C[N+](C)(CC(=O)c3ccccc3)CCC1N2C(=O)c1ccccc1Cl (stereo not given),-1.83%,
O=C(/C=C/c1ccccc1[N+](=O)[O-])OCC(=O)N1CCCC1,-21.3%,
Cc1cc(C)c2c(-n3cccc3)c(NC(=O)OCc3ccccc3)sc2n1,-26.1%,
CCOC(=O)C(C)N(c1ccccc1Cl)S(C)(=O)=O (stereo not given),-0.811%,

SMILES,"activity change, negative = growth inhibition",Potency
COc1cc(OC)c2ccc(=O)oc2c1C(CCN1CCN(c2ccccc2)CC1)c1ccc2c(c1)OCO2 (stereo not given),,23.1 µM (active)
C[C@H](CO)N1C[C@H](C)[C@@H](CN(C)S(=O)(=O)c2ccc(Oc3ccccc3)cc2)OCc2cn(nn2)CCCC1=O,-16.1%,
Cc1ccc(N=Nc2c(C)[nH]n(-c3ccccc3)c2=O)cc1,-17.8%,
O=C(NCCCN1CCOCC1)c1ccc(N2CCCC2)c([N+](=O)[O-])c1,13.4%,
CCCOC(=O)Cc1c(O)c2ccccc2[nH]c1=O,-11.3%,
C=CCn1c(C)cc(C2=NNC(=NCC)SC2)c1C,,16.4 µM (active)
CCOC(=O)N1CCC(NC(=O)C(NS(=O)(=O)c2ccc3c(c2)CCN3C(=O)CC)C(C)C)CC1 (stereo not given),-1.88%,
O=C(COc1ccc(Cl)cc1[N+](=O)[O-])N1CCCCC1,-12.8%,
CC(C)(C)NC(=O)C(=O)NN=C1CCCCCCC1,8.31%,
COc1ccc(C(=O)N/N=C2\CCS(=O)(=O)c3ccc(F)cc32)cc1OC,,18.4 µM (active)
O=C1N(c2ccc(Cl)cc2)C(c2ccc(Cl)cc2)N2CCCN12 (stereo not given),8.43%,
C/C(N)=C(/C#N)C(=O)COC(=O)C1=NN(c2ccccc2)C(=O)CC1,1.55%,
O=C(OCc1ccccc1)c1ccc(O)cc1,-30.5%,
O=C1N(c2ccccc2)C(=Nc2ccccc2)SC12CC2,-10.5%,
COc1ccccc1C1CN(CCNC(=O)C2=CCCC2)Cc2ccccc2O1 (stereo not given),-9.51% [at 9.04 µM],
Cc1ncoc1C(=O)N1CCCC(C(=O)c2ccc3c4c(cccc24)CC3)C1 (stereo not given),,18.4 µM (active)
CCN(CC)CCCNC(=O)COc1ccc2oc3c(c2c1)CCCC3,-13.5%,
O=C(NCc1cccnc1)c1ccccc1NC(=O)c1c(F)cccc1F,-10.2%,
O=C(NCCCc1ccccc1)c1cc(COc2c(F)cccc2F)on1,-17.7%,
CCCCN1C(=O)C(CC(=O)NC(c2ccccc2)c2ccccc2)CC(C(=O)N2CCOCC2)=C1C (stereo not given),-7.93%,
CCOc1ccc(CN2CCCN(C)CC2)cc1,-17.7%,
Cc1cc(Br)ccc1NC(=S)NC1CCCC1,-25.2%,
Cc1ccc(S(=O)(=O)N2CCN(C(=O)CN3C(=O)NC(C)(c4ccc(Cl)cc4)C3=O)CC2)c(C)c1 (stereo not given),,23.1 µM (active)
Cc1ccnc(NC(=O)c2ccco2)n1,-29.5%,
COc1ccc(NC(=O)CSc2nncc(=O)n2N)cc1OC,5.56%,
CCCS(=O)(=O)NC(=O)C1(C)CCCN(C(=O)c2cccs2)C1 (stereo not given),9.56%,
COc1ccc(CCNC(=O)COC(=O)c2ccc[nH]c2=O)cc1,3.7%,

SMILES,"activity change, negative = growth inhibition",Potency
CCOC(=O)C(C)n1cnc2c(nnn2-c2ccc(F)cc2)c1=O (stereo not given),-2.15%,
CCC(C)(C)NC(=O)CN(C(=O)CCC(=O)Nc1cc(C)ccn1)c1ccc2c(c1)OCCO2,4.29%,
CCOc1cccc2c1OC1(CCCCC1)N1N=C(c3cccnc3)CC21 (stereo not given),-25.9%,
Cc1nc(Cl)cc(N/N=C/c2ccccc2)n1,-13%,
COCCNC(=O)CSc1c(C)cnc2c1c(=O)n(C)c(=O)n2C,6.75%,
Cn1c(C(=O)N2CCC(C(=O)N3CCN(c4ccccc4)CC3)CC2)cc2sccc21,,13 µM (active)
CCOc1ccc(NC(=O)C/C(C)=N/NC(=O)Cc2cccs2)cc1,17.8%,
CCOc1ccccc1NC(=O)CSc1ncc(S(=O)(=O)c2ccc(C(C)(C)C)cc2)c(=O)[nH]1,6.92%,
Cc1c(Br)cc(C(=O)N2CCCCCC2)c(C)c1C,-29.8%,
O=C(CCN1C(=O)c2ccccc2C1=O)NNC(=O)c1ccc(Cl)cc1Cl,-13.6%,
S=C(NCC1CCCO1)N1CCN(c2ccc(Cl)c(Cl)c2)CC1 (stereo not given),,20.6 µM (active)
COc1ccc(Cc2nc3ccc(C(=O)NCc4ccc(OC)cc4OC)cc3o2)cc1,,16.4 µM (active)
COc1cccc(CC(=O)N2CCCC(CCC(=O)N3CCN(c4ccccn4)CC3)C2)c1 (stereo not given),-6.11%,
COc1ccc(CSc2nnnn2-c2ccc(O)cc2)cc1F,-50.4%,
CCn1cc(C(=O)OCC(=O)Nc2cc(C)cc(C)c2)c(=O)c2ccc(C)nc21,-22.5%,
COc1ccccc1NS(=O)(=O)c1ccc(C)c(C(=O)NCC(c2ccco2)N(C)C)c1 (stereo not given),12.3%,
O=C(CSCc1ccccc1)Nc1ccccc1,20.1%,
COc1ccccc1CNc1ncncc1-c1cccnc1,-13.3%,
Cc1cc(S(=O)(=O)NCc2ccccn2)c(Cl)cc1Cl,-2.32%,
CCN1C(=O)C(=O)N(CC(=O)Nc2cc(C)ccc2C)C1=O,-3.8%,
COCCCNC(=S)N(CCN(C)C)Cc1cc2cc3c(cc2[nH]c1=O)OCCO3,-2.43%,
Cc1ccc(CNC(=O)Cn2cnc3c(NCc4ccccc4)ncnc32)o1,,18.4 µM (active)
CSc1nc(-c2ccccc2Cl)nc2c1Cc1c(CO)cnc(C)c1O2,,14.6 µM (active)
COC(=O)c1sc2ncccc2c1-n1c(C)ccc1C,-15.9%,
